Results reported in ChEMBL document CHEMBL3988442, “University of Dundee, Small-Polar-MMV Screening Library” (2021).

The molecules below were run against T1, Aspartate--tRNA(Asp/Asn) ligase (Mycobacterium tuberculosis (strain ATCC 25618 / H37Rv)) (UniProt P9WFW3) (assay: Assay for Asp RNA synthetase-1 from Mycobacterium tuberculosis). Conditions: 30 µM.
T1 sequence (whole entry): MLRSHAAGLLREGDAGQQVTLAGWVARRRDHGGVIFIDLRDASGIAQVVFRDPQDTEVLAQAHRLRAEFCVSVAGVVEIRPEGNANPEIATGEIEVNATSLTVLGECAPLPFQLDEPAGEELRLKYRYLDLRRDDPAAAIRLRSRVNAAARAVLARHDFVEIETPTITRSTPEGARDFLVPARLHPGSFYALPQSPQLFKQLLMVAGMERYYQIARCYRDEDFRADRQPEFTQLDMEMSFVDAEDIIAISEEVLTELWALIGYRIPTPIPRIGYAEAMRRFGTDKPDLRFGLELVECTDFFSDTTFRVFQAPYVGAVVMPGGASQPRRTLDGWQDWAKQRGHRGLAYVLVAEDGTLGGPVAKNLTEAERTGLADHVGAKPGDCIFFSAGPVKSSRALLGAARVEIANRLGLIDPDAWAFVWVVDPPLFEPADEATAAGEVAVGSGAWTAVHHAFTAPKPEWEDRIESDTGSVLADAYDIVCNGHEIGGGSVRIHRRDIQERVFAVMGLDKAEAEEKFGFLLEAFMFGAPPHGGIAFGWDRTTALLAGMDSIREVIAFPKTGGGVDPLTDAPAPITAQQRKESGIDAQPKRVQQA
Type: functional
Design: scale not given: in the data most compounds retested in dose-response had high values
In the case of `CCCS(=O)(=O)N1C[C@H]2OC(=O)N(CCc3cccc(Cl)c3)[C@H]2C1`, the Percent Effect was -4.26%. For `CCN(CC)C(=O)CCNC(=O)Cc1nc(-c2ccco2)oc1C`, the Percent Effect was -1.21%. For `O=C(NCCCc1ccncc1)C1CCCN(Cc2ccco2)C1` (stereo not given), the Percent Effect was 2.17%. In the case of `CC(C)CN1CCc2[nH]cnc2C12CCN(C(=O)c1cccnc1)CC2`, the Percent Effect was 1.3%. `Cc1cc(C)n(CC2CCCCN2CC(=O)Nc2nncs2)n1` (stereo not given) gave a Percent Effect of -0.218%. Molecule `O=C(c1cncc(N2CCC(O)(CO)CC2)n1)N1CCCC1` has a Percent Effect of -3.27%. Molecule `O=C(c1cncc(N2CCC3(CCNCC3)CC2)n1)N1CCCC1` has a Percent Effect of -3.85%. With `CCc1nc(CCNC(=O)Nc2ccc(C(=O)NC)cc2C)cs1` the Percent Effect was -2.88%. `Cc1cc(S(=O)(=O)N2CCCc3ccc(F)cc32)sc1C(=O)O` gave a Percent Effect of 1.87%. `CCOC(=O)C1CCCN(c2ccc(-c3nc(C)no3)cn2)C1` (stereo not given) was tested, and the Percent Effect was -0.931%. In the case of `CCc1ncc(C(=O)NCCNC(=O)Cc2ccc(F)cc2)s1`, the Percent Effect was -2.42%. `CCOCCn1nnc(C2(NC(=O)c3ccccc3)CCCC2)n1` showed a Percent Effect of -3.44%. `Cn1nccc1C(=O)N1CCOC(Cc2cccc(C(F)(F)F)c2)C1` (stereo not given) gave a Percent Effect of -2.91%. With `Cc1nn(C)c(C)c1C1COCCN1c1ncnc2sccc12` (stereo not given) the Percent Effect was 0.54%. `COc1cccc(S(=O)(=O)CCN2CCCCC2)c1` showed a Percent Effect of 3.32%. Molecule `CCS(=O)(=O)c1ccc(N2CCC(NC(C)=O)CC2)cc1` has a Percent Effect of 1.78%. `CC(C)(C)N1CC(C(=O)N2CCN(CCc3ccccc3)CC2)CC1=O` (stereo not given) gave a Percent Effect of 0.448%. Work on `COc1nc(C)c(C(=O)N(C)Cc2nc(-c3ccccn3)no2)s1` yielded a Percent Effect of 1.83%. `CC(C)Nc1ncc(CN2C[C@@H](CN3CCC(O)CC3)[C@@H](CO)C2)cn1` was tested, and the Percent Effect was -1.99%. `Cn1cc(CNc2ncnc3c2CCN(Cc2ccsc2)CC3)cn1` showed a Percent Effect of 1.05%.
